Measured values reported in PubChem BioAssay (EPA / NIEHS).
The source made the active and inactive calls. The calls were made as follows: active = hit-call score of the fitted dose curve at least 0.9, where 1 is the maximum; inactive = score below 0.9.

experiment: APR_HepG2_MitoMembPot_24hr: Apredica 24-hour HepG2 Assay for Mitochondrial Membrane Potential (AID 2282911); details: imaging, actives raise or lower the signal
Method: APR_HepG2_24hr is a cell-based, multiplexed-readout assay that uses HepG2, a human liver cell line, with measurements taken at 24 hours after chemical dosing in a 384-well plate.APR_HepG2_MitoMembPot_24hr is one of 10 assay component(s) measured or calculated from the APR_HepG2_24hr assay. It is designed to make measurements of dye binding, a form of membrane potential reporter, as detected with fluorescence intensity signals by HCS Fluorescent Imaging technology.Data from the assay component APR_HepG2_MitoMembPot_24hr was analyzed into 1 assay endpoint. This assay endpoint, APR_HepG2_MitoMembPot_24hr, was analyzed with bidirectional fitting relative to DMSO as the negative control and baseline of activity. Using a type of membrane potential reporter, gain or loss-of-signal activity can be used to understand changes in the signaling. Furthermore, this assay endpoint can be referred to as a primary readout, because this assay has produced multiple assay endpoints where this one serves a signaling function. To generalize the intended target to other relatable targets, this assay endpoint is annotated to the cell morphology intended target family, where the subfamily is organelle conformation.
Cells were treated with dimethyl sulfoxide (DMSO) as a solvent control at a final concentration of 0.5% v/v or with compounds in DMSO with a resulting final DMSO concentration of 0.5% v/v. Compound treatment was done at concentrations of 0.39, 0.78, 1.56, 3.12, 6.24, 12.5, 25, 50, 100, and 200 uM in duplicate on each plate. Cells were treated with compounds for 1, 24, or 72 hr. Carbonyl […] m-chloro-phenylhydrazone (CCCP) and taxol were used as positive controls for mitochondrial function and cytoskeletal stability, respectively; DMSO served as the negative control for this experiment. Cells were fixed by the direct addition of 50 uL formaldehyde in Hank's Balanced Salt Solution (HBSS) to a final concentration of 3.7%. After incubation in the fixation medium for 30 min at room temperature (293-298 K), cells were rinsed twice with HBSS and treated with cell permeabilization buffer (16 uL of 0.5% Triton X-100) for 10 min at room temperature (293-298 K) before labeling. For mitochondrial membrane potential and mitochondrial measurements, pre-fixed cells were incubated with 50 uL of MitoTracker Red CMXRos (Invitrogen) at a concentration of 250 nM for 30 min before fixation. In the remaining cases, post-fixed cells were labeled by incubation with a multiplexed mixture of primary antibodies in HBSS for 60 min at room temperature (293-298 K) to detect immunoreactivity of c-Jun (1:500), phospho-histone H3 (1:100), phospho-histone H2A.x (1:200), p53 (1:400), alpha-tubulin (1:200) and Hoechst 33342 (2 ug/mL). Cells were labeled for multiplexed imaging on two separate plates: a) Hoechst 33342, MitoTracker Red, phospho-histone H3, and alpha-tubulin, and b) Hoechst 33342, phospho-histone H2A.x, and c-Jun. A final rinse with HBSS (50 uL) was performed before analysis. The primary and secondary antibodies for the proteins were phospho-histone H3 (rabbit anti-phospho-histone H3 and FITC-donkey anti-rabbit IgG), phospho-histone H2A.x (mouse anti-phospho-histone H2A.x and FITC-donkey anti-mouse IgG), c-Jun (rabbit anti-phospho-c-Jun and Cy3-donkey anti-rabbit IgG), p53 (sheep anti-p53 and Cy5-donkey anti-sheep IgG), alpha-tubulin (mouse anti-alpha-tubulin and Cy5-donkey anti-mouse IgG). These antibodies are available as the CellCiphr HepG2 assay kit (Millipore).Digital images of each well were captured using a Cellomics ArrayScan VTI (Thermo Scientific Cellomics) (0.8 NA objective, 0.63x optical coupler, and XF-93 filter set) at 20x magnification. The images were acquired using the autofocus feature of the ArrayScan instrument, which entails the following steps. First, the camera focuses on channel 1 (Hoechst 33342), where nuclei are identified. Second, a Z offset of 1 um is used for capturing mitochondria (MitoTracker Red). […]

SMILES | outcome | AC50
Clc1cccc(Cl)c1Cl | inactive | 
Oc1cc(Cl)c(Cl)cc1Cl | inactive | 
Clc1cccc(Cl)c1 | inactive | 
CCCCCCCCCCCCc1cccc(S(=O)(=O)O)c1 | inactive | 
N#Cc1cccnc1 | inactive | 
CN(C)C(=S)S | inactive | 
Cc1cc(C)cc(C)c1 | inactive | 
O=C(O)C1(c2ccc3c(c2)OC[C@H](Cc2ccc(-c4ccccc4)cc2)[C@H]3O)CCCC1 |  | 105 µM (active)
Oc1c(Cl)cc(Cl)cc1Cl | inactive | 
CC(C)O.CC(C)O.OCCN(CCO)CCO.OCCN(CCO)CCO.[Ti] | inactive | 
COc1ccccc1N |  | 29.3 µM (active)
OCCN(CCO)CCO | inactive | 
O=C(N[C@H]1CN2CCC1CC2)c1ccc2c(c1)OCCO2 | inactive | 
CC(C)(C)c1ccccc1O | inactive | 
